This passage reports survival results from PubChem BioAssay AID463173 (ICCB-Longwood Screening Facility, Harvard Medical School, 2010).

Hit rate of the full screen: of about 52,000 compounds, about 1,700 (3.3%) were called active. What follows is part of a selection rich in actives, with near analogues and random picks from the rest. A number with no mark means an inactive call. No stated cut-off is given here; in the data, active means survival mostly below about 52% (no sharp cut-off); inactive means mostly above about 56%.

In this test the test system is Wild type. Put plainly: growth inhibition of S. aureus wild type versus tarO mutant, primary screen, teichoic acid synthesis inhibitors, RN4220, OD600 (AID 463173). To be noted: S. aureus RN4220 wild type/DeltatarO growth, OD600, 18 h, stronger effect = lower value, screened at 18.75 µg/mL (by protocol).
In the case of `CCN(C(=O)c1sc2nc3n(c(=O)c2c1C)CCCCC3)c1ccc(OC)cc1`, the survival was 83%.

For `Oc1ccc(Cl)cc1C1=Nc2ccccc2N=C(c2cccc(Br)c2)C1`, the survival is 137%.

As to `COc1cc2ccccc2cc1C(=O)Nc1ccc2oc(-c3cccc(Cl)c3Cl)nc2c1`, the survival was 71%.

For `Cc1ccc(-c2nonc2NC(=O)c2ccco2)cc1C`, the survival is 79%.

In the case of `Cc1oc(-c2ccccc2)nc1CNC(=O)NC1CCCCC1`, the survival was 72%.

Turning to `Cc1ccc(-c2nc(CS(=O)CC(=O)N3CCN(c4ccc(Cl)cc4)CC3)c(C)o2)cc1` (centres undefined), the survival is 73%.

On to `CCOc1ccccc1Nc1ncnc2c1cnn2-c1ccc(C)cc1`, for which the survival was 76%.

For the molecule `COc1ccc(NCc2nc3ccccc3n2CCOc2ccc(C)cc2)cc1`, the survival is -18% (active).

`CCCOc1ccc(CC2C(=O)Nc3ccc(Br)cc32)cc1` (centres undefined): the survival was -7% (active).

With `CCOc1ccc(C(=O)N(C)CC2COc3ccccc3O2)cc1` (centres undefined), the survival was 98%.

Take `O=C(CCn1nnc(-c2cccs2)n1)NC1CCCCC1`: the survival is 115%.

In the case of `COc1cc(OC)c(N(C)C(=O)CSc2c3c(nc4ccc(Cl)cc24)CCCC3)cc1Cl`, the survival is 2% (active).

For the molecule `Oc1c(C(c2ccccc2Cl)N2CCCC2)sc2nc(-c3ccco3)nn12` (centres undefined), the survival is 82%.

Regarding `COc1ccccc1NC(=O)c1ccc(C)o1`, the survival is 104%.

Take `COc1ccc(NC(=O)c2noc3c2CCCC3)cc1Cl`: the survival is 82%.

Consider `COC(=O)c1cc2oc3ccccc3c2n1Cc1cccc(C)c1`, for which the survival is 3% (active).

In the case of `O=C(NC1CC(=O)N(c2ccccc2)C1)c1ccc(S(=O)(=O)N2CCCC2)cc1` (centres undefined), the survival is 133%.

On to `Cc1ccc(CCNC(=O)c2cc3c(=O)n(C)c4ccccc4c3n2C)cc1`, for which the survival was 80%.

With `COc1ccc(CC(=O)Nc2ccc(-c3nc4ccccc4s3)c(C)c2)cc1OC`, the survival is 10% (active).

Regarding `O=C(CCn1cnc2onc(-c3ccc(F)cc3)c2c1=O)N1CCN(c2ccccc2F)CC1`, the survival is -6% (active).

Turning to `COc1cccc(CNC(=O)Cc2c(C(=O)O)c(C)cn2C)c1`, the survival is 0% (active).

As for `COC(=O)c1sc2cccc(F)c2c1S(=O)(=O)Nc1ccc(C)cc1Cl`, the survival is 63%.

As to `Cc1cccc(-c2nc3scc(CCNC(=O)c4ccc(Br)o4)n3n2)c1`, the survival is 74%.

As for `CCOC(=O)c1cnc2ccc(Cl)cc2c1Nc1ccc(OCC)cc1`, the survival was -3% (active).

Turning to `Cc1cccc(NC(=O)CC2C(=O)OCCN2Cc2ccccc2)c1` (centres undefined), the survival is 137%.

In the case of `COc1ccc(-c2nc(CSCC(=O)NCc3ccccc3Cl)c(C)o2)cc1OC`, the survival is 70%.

Turning to `Cc1ccc(NC(=O)c2cc(S(=O)(=O)NCCC3=CCCCC3)ccc2F)cc1C`, the survival was -3% (active).

With `CCOC(=O)C1CCN(C(=O)c2ccc(-n3ccc4ccccc43)s2)CC1`, the survival was 71%.

Turning to `CCOc1ccc(-c2nnc(SCC(=O)c3ccc(F)cc3)n2-c2ccccc2)cc1`, the survival is 153%.

As to `CSc1cccc(NC(=O)N2CCN(c3cc(-c4noc(C)n4)ccc3C)CC2)c1`, the survival was 74%.

Turning to `O=C(NCCCN1CCCCC1)c1[nH]c2ccccc2c1Sc1ccc(Cl)cc1`, the survival is -1% (active).

In the case of `CN=C1SC(CC(=O)NC(N)=O)C(=O)N1C` (centres undefined), the survival was 92%.

In the case of `O=C(Nc1ccc(O)c(-c2nc3ccccc3o2)c1)c1ccc(Br)cc1`, the survival was 88%.

For the molecule `CCc1ccc(-n2c(N3CCN(c4cccc(C)c4C)CC3)nc3ccccc3c2=O)cc1`, the survival was 81%.

For the molecule `Cc1ccc(Nc2nc(Nc3ccc(C)c(C)c3)nc(N3CCOCC3)n2)cc1C`, the survival was 73%.

Take `Cc1ccc(C)c(N2CCN(CCCNC(=O)c3ccc4nc(N5CCCCC5)sc4c3)CC2)c1`: the survival was 76%.

For `COc1ccc(-c2cc(C(=O)Oc3ccc(Br)cc3)c3ccccc3n2)cc1`, the survival is 63%.

Take `CCOc1cc(S(=O)(=O)NC2CC2)c(OCC)cc1-n1cnnn1`: the survival was 102%.

As to `Cc1cc(Nc2ccccc2F)n2nc(-c3ccccc3)nc2n1`, the survival was 84%.

As to `c1ccc(C(c2cccs2)c2c[nH]c3ccccc23)cc1` (centres undefined), the survival was 17%.

With `Cc1ccc(Cn2c(=O)n(Cc3ccco3)c(=O)c3sc4ccccc4c32)cc1`, the survival was 94%.

Turning to `Clc1ccc(C(c2ccccc2)c2c[nH]c3ccccc23)s1` (centres undefined), the survival is 4% (active).

In the case of `Cc1ccc(CNC(=O)C2CCCN(Cc3nc(-c4cccc(C)c4)oc3C)C2)cc1` (centres undefined), the survival is 4% (active).

For `O=c1cc(-c2ccccc2)nc(SCc2nc(-c3cccc(C(F)(F)F)c3)no2)[nH]1`, the survival was 83%.

Take `CCCCN(CC)CCNC(=O)c1c(C)oc2ncnc(N3CCOCC3)c12`: the survival is 76%.

As to `Cc1ccc(CN2CCC(CNC(=O)Nc3cccc(Cl)c3C)C2)cc1` (centres undefined), the survival is 88%.

As for `O=C(O)c1cccc(NC(=O)c2cccc(S(=O)(=O)Nc3cccc(F)c3)c2)c1`, the survival is 169%.

`N#Cc1ccccc1CN1C(=O)c2ccccc2Sc2ccc(C(=O)OCc3ccco3)cc21`: the survival is 85%.

In the case of `COC(=O)c1cc2oc3ccccc3c2n1Cc1ccccc1Cl`, the survival was 60%.

As to `O=S(=O)(Nc1nc2n(n1)C(c1ccc(F)cc1)C=C(c1ccc(Cl)cc1)N2)c1ccccc1` (centres undefined), the survival is 57%.

`COc1ccc(C(=O)Nc2ccccc2C(=O)OCc2cc(=O)n3nc(C4CC4)sc3n2)cc1`: the survival is 67%.

In the case of `COc1ccc(CCNC(=O)c2c[nH]n3c(=O)c(Cc4ccccc4Cl)c(C)nc23)cc1OC`, the survival is 0% (active).

On to `O=C(Nc1ccc(N2CCN(c3ccc(F)cc3)CC2)c(C(=O)O)c1)c1ccccc1F`, for which the survival is 76%.

Turning to `Cc1cccc(-c2noc(CN(C(C)C)S(=O)(=O)c3ccc(Br)cc3)n2)c1`, the survival is 72%.

On to `CCOC(=O)Cn1c(=O)n(CC2CCCO2)c2nc(-c3ccc(C(C)C)cc3)nc(C(N)=O)c21` (centres undefined), for which the survival is 1% (active).

For the molecule `CC1=C(c2ccc(C)c(C)c2)S(=O)(=O)N=C1N1CCC(C(=O)N2CCC(C)CC2)CC1`, the survival was 81%.

With `CCOC(=O)Cn1c(=O)n(CC2CCCO2)c2nc(-c3ccc(CC)cc3)nc(C(N)=O)c21` (centres undefined), the survival is 81%.

With `COc1ccc(OC)c(CNC(=O)c2cc(=O)[nH]c3ccc(S(=O)(=O)N4CCCCC4C)cc23)c1` (centres undefined), the survival was 1% (active).

Consider `CCC1CCCCN1C(=O)CSc1nc(-c2ccc(OC)cc2)cc(C(F)(F)F)n1` (centres undefined), for which the survival was -6% (active).

In the case of `O=C(c1ccccc1)N(Cc1ccco1)Cc1cccs1`, the survival is 82%.

For the molecule `O=C(CSc1c2c(nc3ccc(Cl)cc13)CCCC2)N1CCCCC1`, the survival is 29%.

`COc1ccc(N(Cc2cccs2)C(=O)COc2cccc(C)c2C)cc1`: the survival is 12% (active).

Turning to `CC(C)c1ccc(NC(=O)c2ccc(CN3CC(=O)N4CCCCC4C3=O)cc2)cc1` (centres undefined), the survival is 90%.

As to `COc1ccc(C2c3c(n(C)c4ccccc34)C(=O)N2CC(=O)Nc2ccc(F)cc2)cc1` (centres undefined), the survival was 81%.

For the molecule `Cc1ccc(Nc2c(-c3ccc(C)s3)nc3ccccn23)cc1`, the survival was 31%.

For the molecule `Nc1n[nH]c(CCc2ccccc2)n1`, the survival is 121%.

As for `Cc1cccc(C(=O)n2nc(-c3cccnc3)nc2NCc2ccccc2)c1`, the survival was 106%.

With `COc1cccc(CNC(=O)C(NS(=O)(=O)c2cccs2)C(C)C)c1` (centres undefined), the survival was 94%.

Take `COc1ccc(-c2nc3sc(CCNC(=O)C(=O)Nc4ccccc4C#N)c(C)n3n2)cc1`: the survival was 85%.

Consider `Cc1ccc(-c2c(C(=O)NCCc3ccc(Cl)cc3)oc(=O)c3ccccc23)cc1`, for which the survival was 57%.

Consider `CCc1ccccc1Nc1nn2c(=O)c3ccc(C(=O)NCc4ccc(C)cc4)cc3nc2s1`, for which the survival was 92%.

In the case of `O=C(NCc1cccc(F)c1)c1cccc(NC(=O)c2nsc3ccccc23)c1`, the survival is 87%.

Take `Cc1ccc(CCNC(=O)CCSCc2ccccc2Cl)cc1`: the survival was -3% (active).

`COc1ccc(NC(=O)c2cc3c(=O)n(Cc4cccs4)ccc3nc2C)cc1`: the survival was 59%.

Take `CS(=O)(=O)n1c(=O)sc2ccccc21`: the survival was 121%.

Turning to `O=C(NCCc1ccc(Cl)cc1)c1nc(-c2cccc(F)c2)n2c1CCCCC2`, the survival is 140%.

Take `CCc1ccccc1N1CC(c2nc3ccccc3n2CCOc2ccc(Cl)c(C)c2)CC1=O` (centres undefined): the survival was 2% (active).

Take `Cc1ccc(SCc2nc(-c3ccc(C(=O)NCc4ccc(Cl)cc4)cc3)oc2C)cc1`: the survival was 64%.

`Cc1ccc(CNc2ncnc3c2nnn3C)cc1`: the survival is 49%.

In the case of `CC(=O)c1ccc(N2CCN(S(=O)(=O)c3ccc(-c4cc(C(F)(F)F)on4)s3)CC2)cc1`, the survival is 72%.

As for `O=C(C1CCC(Cn2c(=O)c3sccc3n(Cc3ccccc3)c2=O)CC1)N1CCOCC1` (centres undefined), the survival was 95%.

For the molecule `COCCNC(=O)CSc1nc2cc3c(cc2c(=O)n1CCCCCC(=O)NCc1ccc(OC)cc1)OCO3`, the survival was 63%.

For `CCOc1ccc(CNC(=O)c2ccc3c(c2)nc2n3CCOC2)cc1`, the survival was 57%.

In the case of `CC(=O)c1ccc(NC(=O)C2CCN(S(=O)(=O)c3ccc4c(c3)CCCN4C(=O)C3CCC3)CC2)cc1`, the survival is 74%.

On to `COc1ccc(C(=O)NCC(c2cccnc2)N2CCc3ccccc3C2)cc1OC` (centres undefined), for which the survival is 93%.

Consider `O=C(COc1ccc(Cl)cc1)NCC(c1ccco1)S(=O)(=O)c1ccc(Cl)cc1` (centres undefined), for which the survival was 78%.

As to `Clc1ccccc1Nc1ncnc2c1nc1n2CCCCC1`, the survival is 0% (active).

With `CCc1nc2nc(C)cc(Nc3ccc(OC)cc3OC)n2n1`, the survival was 75%.

Turning to `CCOC(=O)C1CCCN(C(=O)c2ccc(OCC)cc2)C1` (centres undefined), the survival is 117%.

Consider `COc1cccc(/C=N/NC(=O)CSCc2ccccc2)c1O`, for which the survival is 108%.

Consider `Cc1ccc(CNC(=O)c2cc(Sc3ccc(F)cc3F)nc3ccccc23)cc1`, for which the survival is 94%.

On to `O=C(COc1ccc(Cl)cc1)NCCc1csc(-c2ccc(F)cc2)n1`, for which the survival is 73%.

For `CC1CCCN(C(=O)CSc2c3c(nc4cc(Cl)ccc24)CCCC3)C1` (centres undefined), the survival is -1% (active).

As to `COc1ccc2c(CNCCc3cccs3)c(C(=O)O)n(Cc3ccc(F)cc3Cl)c2c1`, the survival is 115%.
